D2 ag-1: activates the human D2 dopamine receptor | activation, % (concentration not given with the values) | 360,000 tested, 0.084% active | DiscoveRx PathHunter D2 beta-arrestin, luminescence, 90 min; 100% = 57 uM dopamine signal | P14416; in the data active means activation above about 40%; inconclusive means between about 15% and that limit
Target sequence (P14416 whole entry, looked up): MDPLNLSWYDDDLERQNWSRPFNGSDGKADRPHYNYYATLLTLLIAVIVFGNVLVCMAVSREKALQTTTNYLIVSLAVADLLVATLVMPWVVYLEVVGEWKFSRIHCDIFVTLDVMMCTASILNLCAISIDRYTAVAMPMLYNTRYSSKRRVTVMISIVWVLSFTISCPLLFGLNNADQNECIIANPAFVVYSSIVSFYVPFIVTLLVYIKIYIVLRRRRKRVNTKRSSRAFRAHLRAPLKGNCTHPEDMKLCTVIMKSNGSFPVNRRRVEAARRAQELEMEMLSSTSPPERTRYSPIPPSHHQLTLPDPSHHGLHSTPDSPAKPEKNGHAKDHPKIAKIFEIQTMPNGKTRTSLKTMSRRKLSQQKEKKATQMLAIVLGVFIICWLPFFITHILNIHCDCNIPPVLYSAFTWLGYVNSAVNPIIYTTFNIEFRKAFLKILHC
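DiscoveRx PathHunter D2 beta-arrestin cells (2,100/well) attached overnight, then compound-stimulated 90 min at 37 C in HBSS/10 mM HEPES/0.1% Tween-20 buffer; beta-galactosidase complementation read by luminescence after 1 h at ambient temperature. Dopamine 57 uM final (EC100) as control.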
D2 PAM-1: potentiates the human D2 dopamine receptor allosterically; P14416; DiscoveRx D2 beta-arrestin cells, luminescence, 90 min; 100% = 57 uM dopamine signal; potentiation, % (concentration not given with the values); 360,000 tested, 0.23% active; in the data active means potentiation above about 50%; inconclusive means mostly about 30% to 49%
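D2 cells co-treated with compound plus 50 nM dopamine (EC20) for 90 min at 37 deg C to detect potentiation. Beta-arrestin recruitment was read as enzyme-fragment luminescence after 1 h at ambient temperature. Full response was set by 57 uM dopamine.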
D2 PAM-2: D2 dopamine receptor (human) potentiation. P14416. HEK293 T-REx D2, calcium flux, EC20 dopamine potentiation. potentiation, % at 10 µM. 340,000 tested, 0.34% active;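 active means potentiation over 3 SD above the plate norm, cut at about 30% in these data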
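Primary screen. Calcium kinetics in induced HEK293 T-REx D2 cells: compound pre-addition 180 s, EC20 dopamine, 180 s more.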
D2 ag-2: D2 dopamine receptor (human) agonism | P14416 | HEK293 T-REx D2 cells, calcium flux agonist mode | activation, % at 2 µM | 340,000 tested, 0.53% active | AID 485358;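 active means activation over 3 SD above normal in the single-dose calcium agonist read, cut at about 30% in these data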
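HEK293 Trex D2 cells, tetracycline-induced, o/n 30 C 5% CO2; no-wash Ca dye, RT 30–90 min; 10-cycle baseline, 23 nl cpd added, kinetic Ca read 180 s; agonist hits = positive Ca response.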
D2 antagonist: antagonists of human D2 dopamine receptor | 340,000 tested, 2% active | HEK293 TREx D2 cells, calcium flux, dopamine EC80 | inhibition, % at 10 µM | P14416 | AID 485344; in the data active means inhibition above about 30%; inactive means below that, where a call was filed
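Tetracycline-induced HEK293 TREx cells expressing D2 receptor forced-coupled to calcium signalling, loaded with no-wash calcium dye. Compounds added and calcium flux read 180 s, then dopamine added at EC80 and read a further 180 s.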
D3 ag: D3 receptor agonism confirmed, beta-arrestin readout; AID 720506; Potency, µM (titrated, usually from 76.9 µM), most hits filed as activators; 2,300 tested, 4% active; DiscoveRx D3 beta-arrestin cells, luminescence, 90 min; shares compounds with D2 ag-2; further: nearly all actives have a fitted effect of over 70% in size
D2 ag-3: D2 receptor agonism, beta-arrestin counterscreen; shares compounds with D2 ag-2; DiscoveRx PathHunter D2 beta-arrestin, luminescence, 90 min; response scale: percent relative to full dopamine signal; Potency, µM (titrated, usually from 76.9 µM), actives largely listed as activators; 2,300 tested, 5.9% active; further: nearly all actives have a fitted effect of over 70% in size
Large screens that a line does not name were inactive (follow-up assays come after a bar, where shown). Sampled rows, rich in hits. Any-hit rate of the full collection: about 2.4%. Unless noted, the call rests on the fitted dose curve; in most records, active means well fitted activation curve with a large enough effect; inconclusive means small, poorly fitted or top-dose-only effect; inactive means flat fitted curve, though single readings scatter.

Cc1cccc(OCC(=O)N(Cc2cccs2)c2ccc(Cl)cc2)c1C	none (no result: D2 ag-1, D2 PAM-1, D2 antagonist)
CN(C)S(=O)(=O)n1cnc([C@@H]2[C@@H]3C(=O)OC[C@@H]3C[C@]23N=CN(Cc2ccccc2)C3=O)c1	D2 antagonist 30.9 | D3 ag inactive | D2 ag-3 inactive
CCOc1ccc(N(C(=O)c2snc(C(N)=O)c2N)C(C)C(=O)NC2CCCCC2)cc1 (stereo not drawn)	none (no result: D2 PAM-2)
CCCN(CC(=O)Nc1ccccc1C)C(=O)c1cccc(-n2cnnn2)c1	none
O=C(COc1ccc(S(=O)(=O)N2CCCC2)cc1Cl)NCc1ccccn1	none
CCCCNC(=O)N1CCc2ccccc2C1	none
c1ccc(-c2nnc(CN3CCCCC3)o2)cc1	none
c1ccc(N2CCN(C3CC4CCC3C4)CC2)cc1 (stereo not drawn)	D2 ag-2 54, D2 antagonist 87 | D3 ag inactive | D2 ag-3 inactive
O=C(NC1CCCC1)C(c1ccccc1F)N(C(=O)c1csnn1)c1ccccc1 (stereo not drawn)	none
C=CCN(CC=C)CCOc1ccccc1	D2 ag-2 53 | D3 ag inactive | D2 ag-3 inactive
COc1ccc(C(CNC(=O)COc2ccccc2C)N2CCCCC2)cc1 (stereo not drawn)	none
COc1ccc(NC(=O)c2ccc(CN3CCN(c4ccccc4)CC3)cc2)cc1OC	D2 ag-1 inconclusive, D2 ag-2 59.5, D2 antagonist 70.8 | D3 ag inactive | D2 ag-3 inconclusive
O=S(=O)(c1ccc(Br)s1)N1CCN(CCOc2ccccc2)CC1	D2 ag-2 43.2, D2 antagonist 53.0 | D3 ag inconclusive | D2 ag-3 inactive
CC(=O)c1cccc(NC(=O)C(C)OC(=O)CCn2c(C)csc2=O)c1 (stereo not drawn)	none | D3 ag inactive | D2 ag-3 inactive
O=C(NCc1ccccc1)c1onc(CSc2ccc(Cl)cc2)c1C(=O)NCC1CC1	none
COc1ccc(-c2noc(CN3CCN(C(=O)c4cccs4)CC3)n2)c(OC)c1OC	none | D3 ag inactive | D2 ag-3 inactive
COC(=O)c1cc(CN2CCN(c3ccccc3)CC2)ccc1O	none | D3 ag inactive | D2 ag-3 inactive
COc1ccccc1C(=O)N1CCC(N2CCN(c3ccccc3)CC2)CC1	D2 ag-1 inconclusive, D2 ag-2 78, D2 antagonist 69 | D3 ag inconclusive | D2 ag-3 inconclusive
CCOC(=O)Cn1nnnc1CN(Cc1ccc(OC)cc1)Cc1cc2cc(CC)ccc2[nH]c1=O	none | D3 ag inactive | D2 ag-3 inactive
COc1ccccc1NC(=O)C(C)OC(=O)C(C)SCC(=O)Nc1ccc(C)cc1 (stereo not drawn)	none | D3 ag inactive | D2 ag-3 inactive
CCOc1ccc(NC(=O)c2c[nH]n3c(=O)cc(C4CCN(C(=O)OC(C)(C)C)CC4)nc23)cc1	none | D3 ag inactive | D2 ag-3 inactive
COc1ccccc1C(=O)Nc1ccnn1C1CCN(CCCc2ccccc2)CC1	D2 antagonist 32.8 | D3 ag inactive | D2 ag-3 inactive
Cc1ccc(C(=O)NC2CCCCC2)cc1	D2 antagonist 62
O=C(NCC(Cl)c1ccc2ccccc2c1)c1c(F)cccc1F (stereo not drawn)	D2 antagonist 69
Cc1nc(-n2nc(C)c(Cc3ccccc3Cl)c2C)sc1C(=O)N1CCC(C)CC1	none (no result: D2 ag-1, D2 PAM-1, D2 antagonist)
CCCc1cc(=O)oc2c3c(cc(OCC(=O)N[C@@H](CSC)C(=O)O)c12)OC(C)(C)CC3	none
CC(CCc1ccccc1)NCc1ccncc1 (stereo not drawn)	D2 ag-1 inconclusive, D2 ag-2 68, D2 antagonist 64 | D3 ag inconclusive | D2 ag-3 inconclusive
COc1ccc(CNC(=O)CSc2nc(SC)ns2)cc1	none | D3 ag inactive | D2 ag-3 inactive
COc1cc2c(cc1OC)C1CC(=O)C(CC(C)C)CN1CC2 (stereo not drawn)	D2 ag-2 48 | D3 ag inactive | D2 ag-3 inactive
CC(C)Nc1nc2c(S(=O)(=O)c3cccc(Cl)c3)nnn2c2ccsc12	none (no result: D2 ag-1, D2 PAM-1, D2 ag-2, D2 antagonist)
Cc1cccc(C)c1NC(=O)CCC(=O)N1Cc2ccccc2Oc2ncccc21	none (no result: D2 ag-1, D2 PAM-1, D2 ag-2, D2 antagonist)
COc1cccc(-n2cc(CNCc3cn(C)nc3-c3ccccc3F)cn2)c1	D2 ag-1 66, D2 ag-2 79, D2 antagonist 85 | D3 ag 6.3µM | D2 ag-3 13µM
COc1cc(/C=C/c2nc(C#N)c(N3CCCCC3)o2)cc(OC)c1OC	none (no result: D2 ag-1, D2 PAM-1, D2 antagonist)
O=C(/C=C/c1ccccc1[N+](=O)[O-])Nc1cc(S(=O)(=O)N2CCOCC2)ccc1N1CCOCC1	none (no result: D2 PAM-2, D2 ag-2, D2 antagonist)
Fc1ccccc1Cc1cn2cc(-c3ccc(Cl)cc3)nc2s1	none (no result: D2 ag-1, D2 PAM-1, D2 antagonist)
Cc1ccc2oc(=O)c3cc(C(=O)N(Cc4ccccc4)C(C)C)sc3c2c1	none (no result: D2 ag-1, D2 PAM-1, D2 antagonist)
O=C(COc1coc(CN2CCN(c3ccccc3)CC2)cc1=O)Nc1ccccc1	D2 ag-2 46 | D3 ag inactive | D2 ag-3 inactive
Clc1ccc(CN2CCN(c3ccccc3)CC2)cn1	D2 ag-1 inconclusive, D2 ag-2 74, D2 antagonist 90 | D3 ag inconclusive | D2 ag-3 inconclusive
N#C/C(=C\c1ccc(O)c([N+](=O)[O-])c1)C(=O)NCc1ccccc1	none
CC1(C(=O)NS(=O)(=O)Cc2cccc(Cl)c2)CCN1C(=O)CC1CCCC1 (stereo not drawn)	none (no result: D2 PAM-2, D2 ag-2, D2 antagonist)
Cc1cc(-c2ccc(C)c(S(=O)(=O)NCCCN3CCN(c4ccccc4F)CC3)c2)on1	D2 ag-2 70, D2 antagonist 76 | D3 ag inconclusive | D2 ag-3 inconclusive
CCN(CC)S(=O)(=O)c1ccc(NC(=O)c2cc(C(=O)OC)cc([N+](=O)[O-])c2)cc1	D2 ag-2 46 | D3 ag inactive | D2 ag-3 inactive
COc1cc(Cl)c(CN2CCCC(CO)(Cc3ccccc3F)C2)cc1OC (stereo not drawn)	none
CC(O)(c1cccnc1)c1nc(-c2cccc(C(F)(F)F)c2)cs1 (stereo not drawn)	none (no result: D2 PAM-2, D2 ag-2, D2 antagonist)
COc1cccc(-n2cc(CNCc3c(C(=O)N(C)C)nc4ccc(Cl)cn34)cn2)c1	none (no result: D2 ag-2, D2 antagonist) | D3 ag inactive | D2 ag-3 inactive
Cc1oc(-c2cccc(Cl)c2)nc1CN1CCC(C(=O)NCCCN2CC(C)CC(C)C2)CC1 (stereo not drawn)	D2 ag-2 34.8 | D3 ag inactive | D2 ag-3 inactive
COc1cc(CN2CCC(C(=O)N3CCN(c4ccccc4F)CC3)CC2)cc(OC)c1O	D2 antagonist 33.7 | D3 ag inactive | D2 ag-3 inactive

Screening results (PubChem)
